{"source": "PubChem BioAssay (Tox21)", "note": "Inconclusive results are not listed. Unmarked numbers belong to inactive results. The source made the active and inactive calls. Calls come from the whole dose curve; as a rule, active = well fitted cell-killing curve with a large enough effect in the repeat runs; inconclusive = weak or mixed curves, or effect the other way; inactive = flat fitted curve, though single readings scatter. % is set by controls: 0 for no effect and ±100 for the full control effect; potency is the fitted concentration of half-maximal effect."}
{"assay": "cAMP Responsive Elements (CRE) small molecule agonists, cell-based qHTS assay: qHTS cell viability counter screen (AID 2060914); note: nearly all actives have a fitted effect of over 50% in size", "conditions": "CRE-bla HEK293T viability, CellTiter-Glo luminescence, 5 h; series mostly up to 92.4 µM; activity change, negative = cytotoxicity: at the top concentration", "method_in_brief": "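Luminescence read-out (CellTiter-Glo, 30 min RT) of ATP-based viability in CRE-bla HEK 293T cells, run in the same wells as the β-lactamase reporter assay after 3 h compound treatment at 37 °C.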"}
{"smiles": "CSC(=O)c1cccc2nnsc12", "activity change, negative = cytotoxicity": "-1.63%"}
{"smiles": "O=C1CCCc2c(O)cccc21", "activity change, negative = cytotoxicity": "-4.48% [at 42.5 µM]"}
{"smiles": "CCCOC(=O)CC", "activity change, negative = cytotoxicity": "4.95%"}
{"smiles": "CC1CC(OC(=O)c2ccccc2O)CC(C)(C)C1", "note": "(stereo not given)", "Potency": "inactive"}
{"smiles": "F[Si-2](F)(F)(F)(F)F", "activity change, negative = cytotoxicity": "1.75%"}
{"smiles": "CC(CC(C#N)(c1ccccc1)C(C)C)N(C)C", "note": "(stereo not given)", "activity change, negative = cytotoxicity": "9.35% [at 42.5 µM]"}
{"smiles": "Cc1c(C2(c3cc(Br)c(O)c(Br)c3C)OS(=O)(=O)c3ccccc32)cc(Br)c(O)c1Br", "Potency": "52.9 µM (active)"}
{"smiles": "CC(CC(=O)Cl)CC(C)(C)C", "note": "(stereo not given)", "activity change, negative = cytotoxicity": "7.17%"}
{"smiles": "CC(C)(C)CC(C)(C)c1ccc(O)c(Cc2ccc(Cl)cc2Cl)c1", "Potency": "13.3 µM (active)"}
{"smiles": "O=C(c1ccccc1)c1ccc(O)cc1", "activity change, negative = cytotoxicity": "-7.3%"}
{"smiles": "CCCCN(CCCC)C(C(N)=O)c1ccc(OC)cc1", "note": "(stereo not given)", "activity change, negative = cytotoxicity": "-12.9% [at 42.5 µM]"}
{"smiles": "O=C1CCCCCCCCCCCC(=O)OCCO1", "activity change, negative = cytotoxicity": "-16.2%"}
{"smiles": "CCOC(=O)OC(=O)OCC", "activity change, negative = cytotoxicity": "2.93%"}
{"smiles": "CC(CCl)OC(C)CCl", "note": "(stereo not given)", "activity change, negative = cytotoxicity": "6.52%"}
{"smiles": "Nc1ccc2ccccc2c1S(=O)(=O)O", "activity change, negative = cytotoxicity": "-11.9%"}
{"smiles": "CC(=O)OCCN(CCOC(C)=O)c1ccc(N=Nc2ccc([N+](=O)[O-])cc2C#N)cc1", "activity change, negative = cytotoxicity": "-10.2%"}
{"smiles": "CCOC(=O)CC(CC(=O)OCC)(OC(C)=O)C(=O)OCC", "activity change, negative = cytotoxicity": "-0.975%"}
{"smiles": "c1ccc(OCc2ccc(CCCN3CCOCC3)cc2)cc1", "activity change, negative = cytotoxicity": "-12.3% [at 42.5 µM]"}
{"smiles": "C#C[C@]1(OC(C)=O)CC[C@H]2[C@@H]3CCC4=C[C@@H](OC(C)=O)CC[C@@H]4[C@H]3CC[C@@]21C", "activity change, negative = cytotoxicity": "-22.7% [at 42.5 µM]"}
{"smiles": "CC(=O)c1ccc2ccc3ccccc3c2c1", "activity change, negative = cytotoxicity": "-25%"}
{"smiles": "O=CC(=O)c1ccccc1", "activity change, negative = cytotoxicity": "0.547%"}
{"smiles": "CCc1ccc(O)c(C(C)(C)C)c1", "activity change, negative = cytotoxicity": "-22.4%"}
{"smiles": "Nc1cc([N+](=O)[O-])ccc1Cl", "activity change, negative = cytotoxicity": "-15.6%"}
{"smiles": "CCN(O)CC", "activity change, negative = cytotoxicity": "-9.54%"}
{"smiles": "NC(=NCCCCCCN=C(N)/N=C(\\N)Nc1ccc(Cl)cc1)/N=C(\\N)Nc1ccc(Cl)cc1", "Potency": "48.1 µM (active)"}
{"smiles": "CC[N+](C)(CC)CCOC(=O)C(O)(c1ccccc1)C1CCCCC1", "note": "(stereo not given)", "activity change, negative = cytotoxicity": "-9.92% [at 42.5 µM]"}
{"smiles": "CC(C=O)Cc1ccc(C(C)(C)C)cc1", "note": "(stereo not given)", "Potency": "inactive"}
{"smiles": "CC(=O)OC(C)(C)C", "activity change, negative = cytotoxicity": "2.87%"}
{"smiles": "CCc1oc2ccccc2c1C(=O)c1cc(I)c(O)c(I)c1", "activity change, negative = cytotoxicity": "-3.72% [at 42.5 µM]"}
{"smiles": "CCOC(=O)CN", "activity change, negative = cytotoxicity": "4.7%"}
{"smiles": "CCOC(C)OCC", "activity change, negative = cytotoxicity": "-0.0248%"}
{"smiles": "CC(C)CCCCCOC(=O)CS", "activity change, negative = cytotoxicity": "-3.24%"}
{"smiles": "O=[N+]([O-])c1cc(Cl)c(Cl)c(Cl)c1Cl", "activity change, negative = cytotoxicity": "4.8%"}
{"smiles": "CCCCNc1cc(C(=O)O)cc(S(N)(=O)=O)c1Oc1ccccc1", "activity change, negative = cytotoxicity": "-2.82% [at 42.5 µM]"}
{"smiles": "O=C(Cl)c1cc(C(=O)Cl)cc(C(=O)Cl)c1", "activity change, negative = cytotoxicity": "0.587%"}
{"smiles": "CC(C)c1ccc2c(c1)CC[C@H]1[C@](C)(CN)CCC[C@]21C", "activity change, negative = cytotoxicity": "-12.6%"}
{"smiles": "C[C@@H]1CCN(C(=O)[C@H](CCCN=C(N)N)NS(=O)(=O)c2cccc3c2NC[C@H](C)C3)[C@@H](C(=O)O)C1", "activity change, negative = cytotoxicity": "-0.703% [at 42.5 µM]"}
{"smiles": "CCN(CC)C(C)CN1c2ccccc2Sc2ccccc21", "note": "(stereo not given)", "activity change, negative = cytotoxicity": "0.214% [at 42.5 µM]"}
{"smiles": "CC(=O)OCC(C)C", "activity change, negative = cytotoxicity": "16.1%"}
{"smiles": "OCCN1CCN(CCO)CC1", "activity change, negative = cytotoxicity": "4.31%"}
